Screening data deposited in PubChem BioAssay by National Center for Advancing Translational Sciences (NCATS).
Caspase-1 inhib: qHTS Assay for Allosteric/Competitive Inhibitors of Caspase-1; actives 0.03% (n = 75,000); Caspase-1 enzyme, Ac-WEHD-AFC fluorogenic rate; Potency, µM (doses to about 57.5 µM), hits mostly inhibitors; P29466; AID 900, 2007
15-hLO-2 inh: qHTS Assay for Inhibitors of 15-hLO-2 (15-human lipoxygenase 2). Polyunsaturated fatty acid lipoxygenase ALOX15B (Homo sapiens), O15296. purified 15hLO-2, xylenol orange hydroperoxide absorbance. Potency, µM (series often up to 57.1 µM), actives largely listed as inhibitors. actives 0.56% (n = 110,000). AID 881, 2007; further: nearly all actives have a fitted effect of over 60% in size
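Purified human 15hLO-2 (50 nM) preincubated 15 min with compound, then 45 uM arachidonic acid for 90 min at RT in 25 mM Hepes pH 7.5, 0.01% Triton X-100. Hydroperoxide detected by Fe-xylenol orange; 573/405 nm absorbance ratio.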
ERK AVP inh: qHTS Assay for Inhibitors of the ERK Signaling Pathway using a Homogeneous Screening Assay; HEK293-V1b, vasopressin-stimulated pERK AlphaScreen; Potency, µM (series often up to 57.5 µM), most hits filed as inhibitors; actives 0.99% (n = 72,000); AID 995, 2007; further: nearly all actives have a fitted effect of over 55% in size
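HEK293 cells stably expressing V1b receptor, seeded overnight in 1% FBS, were treated with compounds for 30 min at 37C, then stimulated 5 min with 25 nM vasopressin; phospho-ERK read by AlphaScreen SureFire after lysis.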
Caspase-7 inhib: qHTS Assay for Allosteric/Competitive Inhibitors of Caspase-7; P55210; recombinant caspase-7, Ac-DEVD-AFC fluorescence rate; Potency, µM (highest dose often 57.5 µM), usual class: inhibitors; actives 0.02% (n = 75,000); active means well fitted inhibition curve with a large enough effect in the main read-out, with a control signal flat, not every such curve was filed as active; inconclusive means small, poorly fitted or top-dose-only effect, or a change in a side signal
ALOX15 inhib: qHTS Assay for Inhibitors of 15-hLO (15-human lipoxygenase) | purified 15hLO-1, xylenol orange hydroperoxide absorbance | Polyunsaturated fatty acid lipoxygenase ALOX15 (Homo sapiens), P16050 | Potency, µM (doses to about 57.1 µM), most hits filed as inhibitors | actives 1.4% (n = 74,000); further: nearly all actives have a fitted effect of over 55% in size
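Hydroperoxide formed from arachidonic acid (50 uM) by purified human 15hLO-1 (40 nM) oxidizes ferrous iron, and the ferric-xylenol orange complex is read at 573 versus 405 nm. Compounds were preincubated 15 min; reaction ran 6 min at room temperature.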
Numbers stand for hits; ! = a repeat was not active; [ ] = remark or other dose. Only some compounds are listed: those with a hit (about 1.7% of all), similar ones and a draw of the others. Unless noted, the call rests on the fitted dose curve; in most records, active means well fitted curve in the direction sought with a large enough effect; inconclusive means small, poorly fitted or top-dose-only effect, or another doubt; inactive means no such curve, though single readings can be large; an effect the other way counts as inactive or inconclusive.

O=C(O)C(Cc1ccccc1)N1C(=O)/C(=C/c2cccc3ccccc23)SC1=S (stereo unspecified) was read as 15-hLO-2 inh 20µM.
Cc1ccc(OCc2nnc(SCc3nc4ccccc4[nH]3)n2Cc2ccco2)cc1 was read as Caspase-1 inhib inactive, 15-hLO-2 inh inactive, ERK AVP inh 32µM, Caspase-7 inhib inactive and ALOX15 inhib inactive.
Screening C=CCSC1=N/C(=C\C=C\c2ccco2)C(=O)S1 returned Caspase-1 inhib inactive, 15-hLO-2 inh inconclusive, ERK AVP inh inconclusive, Caspase-7 inhib inconclusive and ALOX15 inhib 20µM.
Screening CC[N+](CC)(CC)CCOc1ccc(/C=C\c2ccccc2)cc1 returned Caspase-1 inhib inactive, 15-hLO-2 inh inactive, ERK AVP inh inactive, Caspase-7 inhib inactive and ALOX15 inhib 15.8µM.
Screening N#CC1=C(N)SC(N)=C(C#N)C1CCC1CCCCC1 returned Caspase-1 inhib inactive, 15-hLO-2 inh inactive[2.29 µM], ERK AVP inh inactive, Caspase-7 inhib inactive and ALOX15 inhib 15.8µM.
Screening COc1ccccc1OCC(=O)N1CC2(C)CC1CC(C)(C)C2 (stereo unspecified) returned 15-hLO-2 inh inactive.
`COc1ccc(CC(=O)N2CC3(C)CC2CC(C)(C)C3)cc1OC` (stereo unspecified) gave Caspase-1 inhib inactive, 15-hLO-2 inh inactive, ERK AVP inh 31.6µM, Caspase-7 inhib inactive and ALOX15 inhib inactive[11.4 µM].
For C[C@H]1[C@H](C)CC[C@]2(C(=O)O)CC[C@]3(C)C(=CCC4[C@@]5(C)CC[C@H](O)C(C)(C)[C@@H]5CC[C@]43C)[C@H]12 (stereo partly specified) the results were Caspase-1 inhib inactive, 15-hLO-2 inh inactive, ERK AVP inh inactive, Caspase-7 inhib inactive and ALOX15 inhib inactive.
For CCn1c(N)c(C(=O)NCC2CCCO2)sc1=S (stereo unspecified) the results were Caspase-1 inhib inactive, 15-hLO-2 inh inconclusive, ERK AVP inh inactive, Caspase-7 inhib inactive and ALOX15 inhib 10µM.
For O=c1cc(-c2ccc(O)cc2)oc2cccc(O)c12 the results were Caspase-1 inhib inactive, 15-hLO-2 inh inactive, ERK AVP inh 4µM, Caspase-7 inhib inactive and ALOX15 inhib inactive.
Screening O=C1NN(c2ccccc2)C(=O)/C1=C\c1cccc(OC(=O)c2cccs2)c1 returned 15-hLO-2 inh 16µM.
`CCN1CCN(CCC(=O)Nc2ccccc2OC)CC1` gave Caspase-1 inhib inactive, 15-hLO-2 inh inactive, ERK AVP inh inactive, Caspase-7 inhib inactive and ALOX15 inhib inactive.
Screening N#Cc1ccc(CN2CC[C@@]3(CCCN(C(=O)c4cc(C(F)(F)F)cc(C(F)(F)F)c4)C3)C2)cc1 returned Caspase-1 inhib inactive, 15-hLO-2 inh inactive, ERK AVP inh inactive, Caspase-7 inhib inactive and ALOX15 inhib inactive.
N#CC(=C(/N)Sc1ccccc1N)/C(C#N)=C(/N)Sc1ccccc1N was read as Caspase-1 inhib inactive, 15-hLO-2 inh inconclusive, ERK AVP inh 0.2µM, Caspase-7 inhib inactive and ALOX15 inhib 13µM!.
COc1cc(-n2nc(C)c3c2OC(N)=C(C#N)C3c2ccccc2)c(Cl)c(Br)c1O (stereo unspecified) was read as Caspase-1 inhib inactive, 15-hLO-2 inh inactive, ERK AVP inh 32µM, Caspase-7 inhib inactive and ALOX15 inhib inactive.
Screening CS(=O)(=O)NCCC1=CCCCC1 returned Caspase-1 inhib inactive, 15-hLO-2 inh inactive, ERK AVP inh inactive, Caspase-7 inhib inactive and ALOX15 inhib 20µM.
Screening COc1ccc(Nc2nc(N)nc(CSc3n[nH]c(-c4ccccc4)n3)n2)cc1 returned Caspase-1 inhib inactive, 15-hLO-2 inh inactive, ERK AVP inh inactive, Caspase-7 inhib inactive and ALOX15 inhib inactive.
Clc1ccc(/C=N/c2c(-c3ccc(Cl)cc3)nc3n2CCS3)cc1 was read as 15-hLO-2 inh inactive.
`COc1cc2cc(C(c3nnnn3C(C)(C)C)N3CCc4ccccc43)c(=O)[nH]c2cc1OC` (stereo unspecified) gave Caspase-1 inhib inactive, 15-hLO-2 inh inactive, ERK AVP inh inactive, Caspase-7 inhib inactive and ALOX15 inhib inactive.
COc1ccc(O)c(-c2cc(-c3cccs3)[nH]n2)c1 was read as Caspase-1 inhib inactive, 15-hLO-2 inh inactive, ERK AVP inh inactive, Caspase-7 inhib inactive and ALOX15 inhib 25.1µM.
`COc1ccc(NS(=O)(=O)c2ccc(I)cc2)cc1N1CCN(C)CC1` gave Caspase-1 inhib inactive, 15-hLO-2 inh inactive, ERK AVP inh inactive, Caspase-7 inhib inactive and ALOX15 inhib inconclusive.
C[C@@H]1OC2C3=C(C(=O)[C@H]4O[C@@H]4[C@H]3O)[C@@H]1[C@H]1[C@H](C)OC=C3[C@H](O)[C@H]4O[C@H]4/C(=N\OCc4ccccc4)[C@@]321 was read as Caspase-1 inhib inactive[11.5 µM], ERK AVP inh inactive[11.5 µM], Caspase-7 inhib inactive[11.5 µM] and ALOX15 inhib inactive[11.4 µM].
`COc1ccc2c(c1)c(=O)oc1cc(OCC(=O)N3CCCC(C)C3)ccc12` (stereo unspecified) gave Caspase-1 inhib inactive, 15-hLO-2 inh inactive, ERK AVP inh 32µM, Caspase-7 inhib inactive and ALOX15 inhib inactive.
CC(=O)Nc1nc(-c2ccccc2)nc(-c2ccccc2OC(C)=O)n1 was read as Caspase-1 inhib inactive, 15-hLO-2 inh inactive, ERK AVP inh inconclusive, Caspase-7 inhib inactive and ALOX15 inhib 16µM.
COc1ccc(CNc2ncncc2-c2cccc(NS(C)(=O)=O)c2)c(OC)c1 was read as Caspase-1 inhib inactive, 15-hLO-2 inh inactive, ERK AVP inh inactive, Caspase-7 inhib inactive and ALOX15 inhib inactive.
For Cc1cccc(C2=N[C@@H](Cc3ccccc3)CO2)c1 the results were 15-hLO-2 inh inactive[0.0915 µM].
For CCCn1c(-c2ccc(F)cc2)nc2c(N3CCC(N(C)C)C3)nc(C)nc21 (stereo unspecified) the results were Caspase-1 inhib inactive, 15-hLO-2 inh inactive, ERK AVP inh inactive, Caspase-7 inhib inactive and ALOX15 inhib inactive.
`Cc1ccccc1N1C(=O)C(Cl)=C(N2CCCCCC2)C1=O` gave Caspase-1 inhib inactive, 15-hLO-2 inh inactive, ERK AVP inh inactive, Caspase-7 inhib inactive and ALOX15 inhib 10µM.
`CCCCCCCCCCCC1=C(O)C(=O)C=C(O)C1=O` gave Caspase-1 inhib inactive, 15-hLO-2 inh 31.6µM, ERK AVP inh inactive, Caspase-7 inhib inactive and ALOX15 inhib 5.01µM.
CCCCS(=O)(=O)/C=C\C=C/S(=O)(=O)CCCC was read as Caspase-1 inhib inactive, 15-hLO-2 inh inactive, ERK AVP inh 3.2µM, Caspase-7 inhib inactive and ALOX15 inhib inactive.
For CC(=O)Nc1ccccc1-c1ccc(C)o1 the results were Caspase-1 inhib inactive, 15-hLO-2 inh inactive, ERK AVP inh inactive, Caspase-7 inhib inactive and ALOX15 inhib inactive.
For O=C(COC(=O)CCCc1c[nH]c2ccccc12)Nc1ccc2c(c1)OCO2 the results were Caspase-1 inhib inactive, 15-hLO-2 inh inactive, ERK AVP inh 39.8µM, Caspase-7 inhib inactive and ALOX15 inhib inconclusive.
